This is part of a sample that, as a whole, favours compounds with a hit. Of some 83,000 tested, about 20% had one in any assay.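 Values shown are percent growth following 48 h exposure of cells in 96-well plates to a single concentration of compound; below 10 was considered active.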 The source made the active and inactive calls.
Assays:
Assay in all cases: NCI-60 one-dose screen, 48 h (100 = growth as untreated, 0 = no growth, -100 = all killed)
Conditions in all cases: 10 µM unless noted
[1] = tested on: OVCAR-5 ovarian
[2] = tested on: OVCAR-4 ovarian
[3] = tested on: SK-OV-3 ovarian
[4] = tested on: IGROV1 ovarian
[5] = tested on: OVCAR-3 ovarian
[6] = tested on: HS 578T breast
[7] = tested on: NCI/ADR-RES ovarian
[8] = tested on: T-47D breast
[9] = tested on: OVCAR-8 ovarian

Measured: growth

CCSc1nnc2n(Cc3ccccc3)c(=O)c3c(C)c(C(N)=O)sc3n12
inactive: [1] 94.3% | [2] 99.5% | [3] 88.5% | [4] 101% | [5] 119% | [6] 101% | [7] 97.1% | [8] 99.8%

Cc1c(C(N)=O)sc2c1C(=O)N(Cc1ccccc1)C1=NN=C(c3ccc(Cl)cc3)CN12
inactive: [1] 57.2% | [2] 48.6% | [3] 58.5% | [4] 42.6% | [5] 31.5% | [6] 78.2% | [8] 63.4%
active: [7] 9.99%

O=C1Cc2cc(CCN3CCN(CCOCCO)CC3)c(Cl)cc2N1Cc1ccc(-c2ccccc2-c2nn[nH]n2)cc1
inactive: [1] 96.6% | [2] 89.6% | [3] 93.8% | [5] 94.5% | [6] 85% | [7] 90.6% | [8] 101%

CC(=O)n1c2ccccc2c2ccccc21
inactive: [1] 89.3% | [2] 105% | [3] 122% | [4] 101% | [5] 114% | [7] 100% | [8] 105%

Cc1c(C(N)=O)sc2c1c(=O)n(Cc1ccccc1)c1nnc(S(=O)(=O)CC(=O)Nc3ccc(Cl)cc3)n21
inactive: [1] 82.7% | [3] 18.7% | [4] 40% | [6] 17.8% | [7] 108% | [8] 21.8%
active: [5] 5.69%

COC(=O)[C@]1(CCSC)N[C@H](c2cn(-c3ccccc3)nc2C)[C@@H]2C(=O)N(c3ccccc3)C(=O)[C@@H]21
inactive: [1] 104% | [2] 106% | [3] 95.2% | [4] 118% | [5] 98.7% | [6] 93.7% | [7] 91% | [8] 108%

O=C(OCCBr)c1ccc(Cl)c([N+](=O)[O-])c1
active: [5] -21.3% | [6] -29.9% | [8] -57.2%
inactive: [9] 102% | [1] 108% | [3] 79.4% | [4] 102% | [7] 113%

Cc1nn(-c2ccccc2)c2nc(Cl)c(/C=C/C(=O)c3ccccc3)c(-c3ccccc3)c12
inactive: [1] 103% | [2] 107% | [3] 102% | [4] 120% | [5] 116% | [6] 95.5% | [7] 105% | [8] 107%

O=Nc1ccc(O)c(=O)cc1
inactive: [9] 43.8% | [1] 68.1% | [3] 108% | [4] 18.7% | [6] 107% | [7] 38% | [8] 18.5%

O=C1Cc2cc(CCn3cncn3)c(Cl)cc2N1
inactive: [1] 87.4% | [2] 86.8% | [3] 79.3% | [4] 84.7% | [5] 71.7% | [6] 28.6% | [7] 52.9% | [8] 99.1%

NC(=Nc1ccccc1)SCCCCSC(N)=Nc1ccccc1
inactive: [1] 83.3% | [2] 77.3% | [3] 108% | [4] 75.3% | [5] 72% | [7] 66.3% | [8] 62.2%

Cc1nn(-c2ccc(Cl)cc2)c2nc3c(nc12)c(=O)oc1ccccc13
inactive: [1] 98% | [2] 113% | [3] 107% | [4] 119% | [5] 118% | [6] 107% | [7] 102% | [8] 111%

c1ccc2cc(C[n+]3ccn(CCCCCCCn4cc[n+](Cc5ccc6ccccc6c5)c4)c3)ccc2c1
inactive: [1] 48.2% | [2] 37.3% | [3] 36.1% | [4] 27.5% | [5] 44.4% | [6] 61.5% | [7] 99.7% | [8] 23.4%
